This is an account of results in PubChem BioAssay (NCI).

Compounds without any hit were thinned out: in the full panel of roughly 83,000, 20% have a hit.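 In brief: 96-well plates, 48 h treatment, single concentration, percent growth endpoint.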 Activity calls are given as the source filed them. Rule for the calls: active = growth percent below 10; inactive = the rest.

The subject of one test is SF-539 CNS. In words: NCI-60 one-dose screen, 48 h (100 = growth as untreated, 0 = no growth, -100 = all killed). The note with it: 10 µM unless noted.
In the case of `C/C(=C\C(=N\N=C(N)N)c1ccc(Cl)cc1)c1ccc(Cl)cc1`, the growth is -73.7% (active).
Still for that read-out and setting: the same measure for `O=C(NO)c1ccc(NCc2csc3ccccc23)cc1`: 70.3% (inactive); for `C#CC[C@@H]1C[C@]2(C)[C@H]3CC=C4[C@H]5CC(C)(C)CC[C@]5(C(=O)NCCCCN)CC[C@@]4(C)[C@]3(C)CC[C@H]2C(C)(C)[C@H]1OC(C)=O`: 86.9% (inactive).
Turning to `Oc1ccc(Cl)cc1-c1cc(-c2ccccc2Cl)[nH]n1`, the growth was 83.4% (inactive).
`CC1C2CCC(C2)C1COCCOCCO` (stereo not given): the growth is 96.7% (inactive).
Turning to `O=C1C(Cl)=C(N/N=c2/[nH][nH]/c(=N/NC3=C(Cl)C(=O)c4ccccc4C3=O)c3ccccc23)C(=O)c2ccccc21`, the growth is 47.3% (inactive).
Consider `COc1ccc(/C=c2\c(=O)n(-c3ccccc3)c3nn4c(n23)=NNC42CCCCC2)cc1`, for which the growth is 102% (inactive).
Consider `CCNC(=S)N(Cc1ccccc1)Cc1ccccc1`, for which the growth is 104% (inactive).
For `N#CC1=C(N)Oc2nc[nH]c(=O)c2C1c1cccs1` (stereo not given), the growth was 101% (inactive).
Take `CCN(C(=O)Nc1cccc2ccccc12)c1ccccc1`: the growth is 93.5% (inactive).
Consider `COc1ccc(-c2nc(-c3cc(OC)cc(OC)c3)[nH]c2-c2ccc(OC)cc2)cc1`, for which the growth was 80.5% (inactive).

A further test relates to UACC-257 melanoma. Described as above. The conditions noted are these: 10 µM unless noted.
Regarding `CCOC(=O)c1ccc(N(CCC(=O)O)C(C)=O)cc1`, the growth is 98.2% (inactive).
For `Nc1c(C(=O)Nc2cccc(Cl)c2)sc2ncc(Br)cc12`, the growth was 96% (inactive).
For `CSC(=S)N/N=C(\C)c1ccccn1`, the growth is 7.4% (active).
Take `CC(=O)O[C@H]1[C@H](CC#CC#CC[C@@H]2C[C@]3(C)[C@H]4CC=C5[C@H]6[C@@H](C)[C@H](C)CC[C@]6(C(=O)NCCCCCCCCN)CC[C@@]5(C)[C@]4(C)CC[C@H]3C(C)(C)[C@H]2OC(C)=O)C[C@]2(C)[C@H]3CC=C4[C@H]5[C@@H](C)[C@H](C)CC[C@]5(C(=O)NCCCCCCCCN)CC[C@@]4(C)[C@]3(C)CC[C@H]2C1(C)C`: the growth was 106% (inactive).
Regarding `CC(C)COC(=O)NC(C)(C)C`, the growth was 102% (inactive).
On to `CCC(=O)NC(O)C(Cl)(Cl)C(C)Cl` (stereo not given), for which the growth is 93.4% (inactive).
For the compound `C#CCNC(=S)N/N=C(\C)c1ccccn1`, the growth is 16.4% (inactive).
Take `COc1ccc(-c2nnc(SCC(=O)Nc3ccc(C(=O)/C=C/c4ccc(Cl)cc4)cc3)n2-c2ccccc2)cc1`: the growth is 115% (inactive).
On to `CC1CCN(Cc2ccc(NC(=O)c3cc4ccc5cccnc5c4[nH]3)cc2)CC1`, for which the growth is -40.6% (active).
On to `CC(C)N1CCN(c2ccncc2S(=O)(=O)N2CCN(C)CC2)CC1`, for which the growth is 102% (inactive).
Take `O=C(/C=C/c1ccccc1)n1c(-c2ccccc2)nc2ccccc21`: the growth was 92.4% (inactive).
Same read-out and setting: under `COC1CC(N)C2OC(c3ccccc3)OCC2O1` (stereo not given) stands 95.4% (inactive).
Take `COc1cccc(NC(=O)[C@H](C(C)C)n2c(=O)[nH]c3ccccc3c2=O)c1`: the growth was 96.5% (inactive).
As for `COc1ccc(-c2cnc3ccnn3c2-c2cc(OC)c(OC)c(OC)c2)cc1`, the growth is 58.4% (inactive).
Same read-out and setting: under `COc1cc2cc(C(=O)Nc3ccccc3)c(N)nc2cc1OC` stands -81.3% (active); under `O=C(C=P(c1ccccc1)(c1ccccc1)c1ccccc1)CCl`, -73.5% (active).
For the compound `CCCCCCCCCCCCCCCCS(=O)(=O)Nc1cc(C(=O)NN)cc(C(=O)NN)c1`, the growth is 107% (inactive).
As to `COS(=O)(=O)CCN(CCOS(C)(=O)=O)S(C)(=O)=O`, the growth is 82.6% (inactive).
The same measure, in the same setting: the same measure for `CCn1c(CN2CCN(Cc3ccccc3)CC2)nc2cc(NC(=O)c3cccs3)ccc21`: -80.1% (active); for `CC(=O)c1ccc(-n2c(-c3cc(-c4ccsc4)n[nH]3)n[nH]c2=S)cc1`: 101% (inactive); for `CCN(CC)Cc1cc(Nc2ccnc3cc(Cl)ccc23)cc(-c2ccc(Cl)cc2)c1O`: 10.5% (inactive).
Still for that read-out and setting: under `O=C(NCC(c1ccsc1)N1CCCCCC1)c1ccc(C(F)(F)F)cc1` (stereo not given) stands 108% (inactive); under `COc1cc(NC(C)CCCN)c2ncccc2c1Oc1ccc(Cl)cc1` (stereo not given), 88.5% (inactive); under `O=C(c1ccccc1)N(CCCCl)C(=O)N(CCCCl)C(=O)c1ccccc1`, 100% (inactive).
`COc1ccc(C2=CC(c3ccc(OC)cc3Br)N3C=CSC3=N2)cc1` (stereo not given): the growth is 80% (inactive).
As for `CC(=O)c1nn(-c2ccccc2)/c(=N\N=C\c2coc3ccc(F)cc3c2=O)s1`, the growth was 116% (inactive).
Regarding `O=C(c1ccc(C(F)(F)F)c(Cl)c1)N(Cc1ccc(Cl)cc1)c1ccc(-c2cc(C(F)(F)F)[nH]n2)c(O)c1`, the growth is 10.3% (inactive).
Turning to `C/C(=N\OC(=O)Nc1cccc(Cl)c1)c1ccccc1`, the growth was 104% (inactive).
For the compound `C/C(=C\C(=N\N=C(N)N)c1ccc(Cl)cc1)c1ccc(Cl)cc1`, the growth was -72.5% (active).
`O=C(NO)c1ccc(NCc2csc3ccccc23)cc1`: the growth is 70.2% (inactive).
Consider `C#CC[C@@H]1C[C@]2(C)[C@H]3CC=C4[C@H]5CC(C)(C)CC[C@]5(C(=O)NCCCCN)CC[C@@]4(C)[C@]3(C)CC[C@H]2C(C)(C)[C@H]1OC(C)=O`, for which the growth was 111% (inactive).
On the same count and under the same terms, under `Oc1ccc(Cl)cc1-c1cc(-c2ccccc2Cl)[nH]n1` stands 81.8% (inactive); under `CC1C2CCC(C2)C1COCCOCCO` (stereo not given), 87.8% (inactive); under `O=C1C(Cl)=C(N/N=c2/[nH][nH]/c(=N/NC3=C(Cl)C(=O)c4ccccc4C3=O)c3ccccc23)C(=O)c2ccccc21`, 97.7% (inactive).
Still for that read-out and setting: the same measure for `COc1ccc(/C=c2\c(=O)n(-c3ccccc3)c3nn4c(n23)=NNC42CCCCC2)cc1`: 111% (inactive); for `CCNC(=S)N(Cc1ccccc1)Cc1ccccc1`: 98.7% (inactive); for `N#CC1=C(N)Oc2nc[nH]c(=O)c2C1c1cccs1` (stereo not given): 98.4% (inactive).
With `CCN(C(=O)Nc1cccc2ccccc12)c1ccccc1`, the growth was 112% (inactive).
Regarding `COc1ccc(-c2nc(-c3cc(OC)cc(OC)c3)[nH]c2-c2ccc(OC)cc2)cc1`, the growth was 62.9% (inactive).
